Screening data deposited in PubChem by National Center for Advancing Translational Sciences (NCATS).
HT1080-NT tox: kills 2HG-producing HT-1080-NT fibrosarcoma cells | HT-1080-NT fibrosarcoma viability, CellTiter-Glo ATP luminescence, 48 h | Potency, µM (series often up to 46.1 µM), actives largely listed as cytotoxic | actives 1.6% (n = 360,000) | AID 686970;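 note: NT is the 2HG producing partner of a matched IDH1 knockdown line; nearly all actives have a fitted effect of over 55% in size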
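Luminescent CellTiter-Glo readout after 48 hours of compound exposure at 37 degrees C defined viability of HT-1080-NT cells. Activity was normalized to DMSO wells and cell-free media wells; concentration-response curves were fitted and assigned curve classes.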
TDP1 cell noCPT: qHTS for Inhibitors of human tyrosyl-DNA phosphodiesterase 1 (TDP1): qHTS in cells in absence of CPT | DT40 Tdp1-/- hTDP1 cells, no CPT, ATP luminescence, 48 h | Potency, µM (titrated, usually from 46.2 µM), usual class: inhibitors | actives 15% (n = 420,000) | AID 686978, 2013; note: nearly all actives have a fitted effect of over 55% in size
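Chicken DT40 Tdp1-/- cells complemented with human TDP1, screened without camptothecin (DMSO vehicle only), 400 cells/well. Compounds pin-transferred, cells incubated at 37 °C for at least 48 hr. Growth read as ATP-dependent luminescence (CellTiter-Glo, 30 min at RT).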
IL-1B inflam inh: blocks inflammasome-driven IL-1 beta release | actives 4.7% (n = 360,000) | THP-1 LPS/ATP IL-1B secretion, AlphaLISA, 16 h; stronger effect = lower value | activity change, % at 57.5 µM; in the data active = activity change below about -50%; inconclusive = mostly about -30% to -49%
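THP-1 cells pretreated 1 hr with compounds (up to 57.5 uM final), then stimulated with LPS (250 ng/mL final) plus ATP (1.25 mM final); secreted IL-1B measured by AlphaLISA after 16 hr, decreased signal indicating inhibition.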
TDP1 cell CPT: DT40-hTDP1 cell growth loss with CPT; chicken DT40 Tdp1-/-;hTDP1 cells + 20 nM CPT, ATP luminescence, 48 h; Potency, µM (top dose mostly 46.2 µM), hits mostly inhibitors; actives 12% (n = 420,000); AID 686979; note: nearly all actives have a fitted effect of over 55% in size
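Chicken DT40 Tdp1-/- cells complemented with human TDP1, 400 cells/well, exposed to compounds plus 20 nM camptothecin for at least 48 h at 37 C; viability read as ATP content by CellTiter-Glo luminescence.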
HT1080 IDH1KD tx: HT-1080 IDH1 knockdown cell toxicity (counter line). HT-1080 IDH1 knockdown viability, ATP luminescence, 48 h. Potency, µM (top dose mostly 46.1 µM), usual class: cytotoxic. actives 2% (n = 360,000)
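HT-1080-IDH1KD cells (IDH1 knocked down), 750/well in RPMI with 5% FBS, treated with compound 48 h at 37 degrees C. Viability by CellTiter-Glo luminescence, normalised to DMSO and no-cell wells; concentration-response curves classed.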
Of the large screens only hits and unclear results are named; the others gave an inactive call. A selection: hits, their analogues and other compounds. The true share with any hit is near 19%. Unless noted, calls come from the whole dose curve; as a rule, active = well fitted curve in the direction sought with a large enough effect; inconclusive = small, poorly fitted or top-dose-only effect, or another doubt; inactive = no such curve, though single readings can be large; an effect the other way counts as inactive or inconclusive.

O=C(c1ccccc1F)N1CCN(c2ccccc2)CC1	none
CCOC(=O)c1[nH]c2ccc(OC)cc2c1NC(=O)c1cccc(OC)c1	TDP1 cell noCPT inconclusive, TDP1 cell CPT 23.1µM
Cc1ccc(S(C)(=O)=O)cc1C(=O)Nc1cccc(S(=O)(=O)N2CCCCCC2)c1	TDP1 cell CPT inconclusive
COc1ccc(CNC(=O)C2CCCN2S(=O)(=O)c2ccc(F)cc2)cc1 (stereo not drawn)	none
Clc1ccc(-c2nc3nc4ccccc4nc3n2Cc2ccco2)cc1	TDP1 cell noCPT 16µM, TDP1 cell CPT inconclusive
CNC(=O)OCc1nc(SSC(C)(C)C)n(C)c1COC(=O)NC	HT1080-NT tox inconclusive, TDP1 cell noCPT 2.1µM, IL-1B inflam inh -100, TDP1 cell CPT 2.1µM, HT1080 IDH1KD tx 18µM
CCc1ccc(N(C(=O)c2ccco2)C(C(=O)NC2CCCC2)c2ccncc2)cc1 (stereo not drawn)	TDP1 cell noCPT inconclusive
COc1ccc(NC(=O)COC(=O)CN2C(=O)C3CCCCC3C2=O)cc1 (stereo not drawn)	none
CC(C)Oc1cccc(C(=O)C2CCCN(Cc3ccc(Oc4ncccn4)cc3)C2)c1 (stereo not drawn)	HT1080-NT tox inconclusive, TDP1 cell noCPT inconclusive
Nc1nonc1-c1nc2ccccc2n1CC(=O)N/N=C\c1ccc(-c2ccc(Cl)cc2)o1	TDP1 cell noCPT 3.7µM, IL-1B inflam inh inconclusive, TDP1 cell CPT 7.3µM
N#CC1(NC(=O)CSc2n[nH]c(-c3ccccc3)n2)CCCCC1	none
CC(C)CNc1cc(Cl)c(S(=O)(=O)NCC(C)C)cc1C(=O)O	none
Cc1nnc(SCC(=O)Nc2cccc(S(=O)(=O)N(C)c3ccccc3)c2)s1	TDP1 cell noCPT 6.5µM, TDP1 cell CPT 8.2µM
COc1ccccc1Oc1coc2cc(OCC(N)=O)ccc2c1=O	none
Cc1ccc(OCC(=O)Nc2ccc3nc(Nc4cccc(Cl)c4)cc(C)c3c2)cc1	none (no result: HT1080-NT tox, IL-1B inflam inh, HT1080 IDH1KD tx)
Cc1cccc(N(Cc2cc3ccccc3[nH]c2=O)C(=O)c2ccco2)c1C	TDP1 cell CPT 25.9µM
CC1CCc2nc3ccccc3c(C(=O)OCC(=O)N3CCc4ccccc43)c2C1 (stereo not drawn)	TDP1 cell noCPT 5.8µM, TDP1 cell CPT 8.2µM
Cc1nc2c(-c3ccc(F)cc3)c(C)nn2c(C)c1CCC(=O)NCCN1CCOCC1	none
O=C(NC(=S)Nc1ccccc1Br)C1CCCC1	TDP1 cell noCPT inconclusive
Cc1ccc(N=C2CCCN2Cc2ccccc2)c(C#N)c1	TDP1 cell noCPT 21µM, TDP1 cell CPT inconclusive
CCc1nnc(NC(=O)c2nc(Cl)ccc2Cl)s1	none
O=c1[nH]nc(CNc2ccc(OC(F)(F)F)cc2)c2ccccc12	TDP1 cell noCPT 18µM, TDP1 cell CPT 21µM
COCC(C)n1c(COc2ccccc2F)nnc1SCC(=O)Nc1oc(C)c2c(C)n[nH]c(=O)c12 (stereo not drawn)	none
CCCn1c(-c2ccc(OC)cc2)nc2nc3ccccc3nc21	TDP1 cell noCPT 21µM, TDP1 cell CPT 23µM
CC[C@]12c3[nH]c4cc(-c5ccco5)ccc4c3CCN1C(=O)[C@@H](CC(=O)NCC13CC4CC(CC(C4)C1)C3)C[C@@H]2C(=O)N1CCN(C(=O)C2CC2)CC1	TDP1 cell noCPT 23µM, IL-1B inflam inh inconclusive, TDP1 cell CPT inconclusive, HT1080 IDH1KD tx inconclusive
O=C(CSc1nc2ccccc2[nH]1)Nc1nc(-c2ccc(Br)cc2)cs1	TDP1 cell noCPT 16.4µM, TDP1 cell CPT 23.1µM, HT1080 IDH1KD tx inconclusive
O=C(c1cccc(Cl)c1)N1CCC(N2CCC(C(=O)N3CCOCC3)CC2)CC1	none
O=C(CCl)N(c1ccccc1)C1CCS(=O)(=O)C1 (stereo not drawn)	HT1080-NT tox inconclusive, TDP1 cell noCPT 8.2µM, IL-1B inflam inh -88.8, TDP1 cell CPT 8.2µM, HT1080 IDH1KD tx 18.4µM
O=C1COC(c2ccccc2O)=NN1CCCl	TDP1 cell noCPT inconclusive
Cc1[nH]nc2c1C(C1CC=CCC1)C(C#N)=C(N)O2 (stereo not drawn)	HT1080-NT tox inconclusive, TDP1 cell noCPT inconclusive, IL-1B inflam inh -112, TDP1 cell CPT 21µM, HT1080 IDH1KD tx inconclusive
